# From PubChem
# CCT chaperon mod = modulators of cytosolic chaperonin (CCT/TRiC) activity. purified chaperonin ATPase assay, HTRF ADP detection, 30 min. activity change, % (concentration not given with the values), hits read low. 360,000 tested, 0.3% active. AID 651819; in the data active means activity change below about -30%
#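 Nucleotide hydrolysis assay: TRiC at 20–40 nM final (set by batch activity) with 10 uM ATP, 30 min at 37 °C, in presence of 76 uM compound. Detection by competitive ADP HTRF, 30 min ambient.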
# G9a inh = G9a (human) methyltransferase inhibition | Q96KQ7 | G9a H3K9 monomethylation, AlphaScreen, 2 h | Potency, µM (doses to about 102 µM), for the others: top-dose activity, negative = inhibition, actives largely listed as inhibitors | 350,000 tested, 8.8% active | AID 504332; further: potency means the concentration at half of the fitted maximal effect; nearly all actives have a fitted effect of over 75% in size
# Target sequence (Q96KQ7 913-1193 limits assumed): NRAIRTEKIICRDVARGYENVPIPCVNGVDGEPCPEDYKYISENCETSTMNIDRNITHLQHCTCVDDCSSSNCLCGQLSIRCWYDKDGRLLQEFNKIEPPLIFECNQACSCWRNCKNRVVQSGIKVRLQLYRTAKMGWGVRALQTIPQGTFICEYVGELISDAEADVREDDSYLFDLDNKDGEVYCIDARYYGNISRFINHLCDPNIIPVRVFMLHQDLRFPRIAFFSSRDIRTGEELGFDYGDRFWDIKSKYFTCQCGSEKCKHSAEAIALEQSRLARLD
#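 AlphaScreen detection with an anti-monomethyl H3K9 antibody quantified product after a 2 h room-temperature reaction containing 500 nM biotinylated H3K9 peptide, 20 µM SAM and 20 nM enzyme, which had been preincubated 15 min with compound.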
# PLK1 PBD inh = blocks phosphopeptide binding to human PLK1 polo-box domain | Potency, µM, inactives show max response, negative = inhibition, hits mostly inhibitors | 360,000 tested, 2.8% active | AID 720504 | Plk1 PBD binding of FITC phosphopeptide, fluorescence polarization; further: potency means the concentration at half of the fitted maximal effect; series mostly up to about 57 µM; nearly all actives have a fitted effect of over 65% in size
# Sfp inh = Sfp phosphopantetheinyl transferase inhibition | 310,000 tested, 3.5% active | Potency, µM, without a hit: largest response in the series, negative = inhibition, actives largely listed as inhibitors | AID 1490 | Biochemical Sfp PPTase activity, qHTS | Q9F4F7;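 further: the enzyme is Sfp with the accession as filed and its product quenches rhodamine fluorescence; potency means the concentration at half of the fitted maximal effect; 0% = enzyme reaction without inhibitor and -100% = no enzyme wells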
#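 Fluorescence-quenching assay with 15 nM Sfp, 5 uM rhodamine-CoA and 12.5 uM BHQ-2-labelled ybbR peptide in pH 7.6 Hepes/MgCl2 buffer. Enzyme was pre-incubated with compound for 15 min at room temperature. Rate was taken from the 30-min fluorescence change (525/598 nm).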
# Mm-Cpn inhibitor = inhibitors of Methanococcus maripaludis chaperonin TRiC (MmCpn). Potency, µM (titrated, usually from 76.9 µM), without a hit: at the highest dose activity, negative = inhibition, actives largely listed as inhibitors. 330,000 tested, 0.031% active. AID 504842. purified Mm-Cpn ATPase, ADP Transcreener TR-FRET; further: potency means the concentration at half of the fitted maximal effect; nearly all actives have a fitted effect of over 80% in size
#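 Reaction buffer contained 30 mM Tris pH 7.4, 100 mM KCl, 5 mM MgCl2 and 1 mM DTT. Mm-CPN (25 nM final) hydrolysed 10 uM ATP over 30 min at 37°C; ADP was read by HTRF.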
# VDR inhibitor = vitamin D3 receptor (human) inhibition; VDR-SRC2-3 peptide fluorescence polarization, 2 h; Potency, µM, for the others: max response, negative = inhibition, hits mostly inhibitors; 400,000 tested, 0.93% active; further: potency means the concentration at half of the fitted maximal effect
# Target sequence (P11473 whole entry, looked up): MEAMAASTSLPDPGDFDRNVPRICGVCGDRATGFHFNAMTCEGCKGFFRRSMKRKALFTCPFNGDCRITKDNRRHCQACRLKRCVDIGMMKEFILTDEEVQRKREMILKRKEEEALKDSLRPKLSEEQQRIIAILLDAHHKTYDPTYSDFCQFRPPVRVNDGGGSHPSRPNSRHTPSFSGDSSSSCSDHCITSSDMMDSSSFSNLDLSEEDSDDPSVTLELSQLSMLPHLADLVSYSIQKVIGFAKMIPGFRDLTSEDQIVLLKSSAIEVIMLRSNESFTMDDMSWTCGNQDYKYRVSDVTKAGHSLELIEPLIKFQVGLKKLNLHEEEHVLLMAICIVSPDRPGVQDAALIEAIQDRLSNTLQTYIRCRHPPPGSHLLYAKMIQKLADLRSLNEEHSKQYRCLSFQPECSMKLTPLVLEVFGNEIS
#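 Fluorescence polarization assay measuring small-molecule disruption of VDR binding to the coregulator peptide SRC2-3. Compounds were pin-transferred (23 nl) into the reagent mix and incubated 2 h at room temperature before reading.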
# The depositor's hits bear a star; ? = inconclusive; . = no result shown; ! = a repeat was not active; [ ] = another dose, or the depositor's remark. An excerpt weighted towards active compounds, which were near 10% of everything screened. Unless noted, the call rests on the fitted dose curve; in most records, active means well fitted curve in the direction sought with a large enough effect; inconclusive means small, poorly fitted or top-dose-only effect, or another doubt; inactive means no such curve, though single readings can be large; an effect the other way counts as inactive or inconclusive. Unless noted, on the % scale 0 is the no-effect control and ±100 the full control effect.
SMILES,CCT chaperon mod,G9a inh,PLK1 PBD inh,Sfp inh,Mm-Cpn inhibitor,VDR inhibitor
COC1=C2C[C@@H](C)C[C@H](OC)[C@H](O)[C@@H](C)/C=C(\C)[C@H](OC(N)=O)[C@@H](OC)/C=C\C=C(/C)C(=O)NC(=CC1=O)C2=O,.,.,.,-17.0%,.,?
O=C(CCC(=O)OCC(=O)c1ccc(Cl)cc1)Nc1ccc(Oc2ccccc2)cc1,.,-47.2%[59 µM],.,.,.,-14.5%
CC(=O)c1ccc(NC(=O)COCc2cc(-c3ccco3)on2)cc1,.,-3.4%[59 µM],.,.,.,28.1%
CC(C)NCC(O)COc1ccc(CCOCC2CC2)cc1 (stereo not drawn),-0.3,35.5µM*!,-10.5%,7.2%,2.5%,8.2%
Cc1ccccc1Cn1cc(CCC(=O)NC(C)c2ccccc2)c2ccccc21 (stereo not drawn),.,-3.9%[59 µM],.,.,.,18.7%
Cc1c(C(=O)Nc2c(F)cccc2F)sc2ncn(CC(=O)N3CCCCC3)c(=O)c12,1.2,26.3%,-6.2%,-7.2%,-0.3%,-9.3%
COc1ccc(C)cc1Nc1c2c(nc3ccccc13)CCC2,-34.0*,-13.5%,-9.6%,1.1%,-0.2%,12.4%
O=C1NCCN(Cc2ccc(F)cc2)C1=O,.,4.3%[59 µM],.,.,.,10.5%
COc1cc(-c2onc3ccc(Br)cc23)cc(OC)c1OC,-1.5,15.5%[0.501 µM],-6.9%,50.1µM*,-1.4%,-10.4%
CCOc1ccc2nc(NC(=O)CSc3nc4c(c(=O)n(C)c(=O)n4C)n3C(C)C)sc2c1,-1.2,-24.2%[59 µM],-4.8%,3.6%,-2.8%,-21.7%
Oc1ccc(N2CCN(C(c3ccc(Cl)cc3)c3nnnn3Cc3ccc(F)cc3)CC2)cc1 (stereo not drawn),.,.,.,.,.,-10.4%
COC(=O)C1CC1C(NC(=O)[C@H]1CCCCN1)c1ccccc1 (stereo partly drawn),.,.,.,13.4%,.,.
CSCCC1NC2(C(=O)Nc3c(C)cc(Cl)cc32)[C@@H]2C(=O)N(C3CCCC3)C(=O)[C@H]12 (stereo partly drawn),0.7,?,-2.4%,7.4%,-0.7%,-6.0%
O=C(Nc1cnc2ccccc2c1)N1CCOCC1,-9.8,8.3%,26.7µM*,6.9%,0.7%,2.3%
Cc1ccccc1Cn1cc(S(=O)(=O)c2ccc(Cl)cc2)c(=O)c2cc3c(cc21)OCO3,.,1.2%[59 µM],.,.,.,-1.0%
Cc1ccc(-n2nc(-c3cccnc3)cc2C(=O)N2CCOCC2)c(C)c1,1.7,44.7µM*,?,-3.2%,0.6%,-6.8%
CCCCNc1c([N+](=O)[O-])cc(C(=O)O)cc1[N+](=O)[O-],-1.4,10.3%[59 µM],-9.2%,10.5%,2.3%,-7.8%
CSc1ccc(/C=C2/C(C)=C(CC(=O)O)c3cc(F)ccc32)cc1,.,?,.,-10.3%,.,44.7µM*
CC[C@H](C)C(=O)O[C@H]1C[C@@H](C)C=C2C=C[C@H](C)[C@H](CC[C@@H]3C[C@@H](O)CC(=O)O3)[C@H]21,-2.5,15.8µM*!,-13.0%,7.9%,-6.9%[15.4 µM],50.1µM*!
c1cc2c(cc1-c1[nH]ncc1CN1CC3C[C@@H]4CC1C[C@H](C3)C4)OCO2,-0.1,.,-3.2%,?,2.7%,0.1%
O=C(CN1C(=O)COc2ccc(S(=O)(=O)N3CCOCC3)cc21)NCc1ccc(F)cc1,.,-2.3%[59 µM],.,.,.,11.7%
CCc1ccccc1N1C(=O)N(Cc2ccccc2C)c2ccccc2S1(=O)=O,.,-5.5%[59 µM],.,.,.,3.5%
CCOC(=O)OCC1OC(c2ccccc2)C=CC1OC(=O)OCC (stereo not drawn),.,.,.,-1.5%,.,.
CCOC(=O)Nc1ccc(S(=O)(=O)Nc2cc(C)on2)cc1,-1.5,10.7%[12.7 µM],1.1%,-6.9%,2.5%,-2.9%
Cc1c(-c2ccccc2)nc(N)c(C#N)c1-c1ccco1,-3.3,?,-5.7%,14.1µM*,-2.2%,5.0%
SMILES,CCT chaperon mod,G9a inh,PLK1 PBD inh,Sfp inh,Mm-Cpn inhibitor,VDR inhibitor
CN(C)Cc1nc(-c2cn(C)c3ccccc23)no1,.,18.8%[59 µM],.,-17.9%,.,12.9%
COc1ccc(C2=C/C(=C\c3cccc(OC(C)=O)c3)C(=O)O2)cc1,-1.4,-7.2%[59 µM],-12.9%,-77.1%,-1.3%,-6.6%
O=C(NCc1ccco1)C1CC(c2ccc(Cl)c(Cl)c2)=NO1 (stereo not drawn),0.7,1.8%,-2.6%,14.8%,1.2%,1.3%
Cc1cccc(-n2c3nc(=O)[nH]c(=O)c-3cc3cc([N+](=O)[O-])ccc32)c1,-1.7,50.1µM*,10.6µM*,-17.6%,2.3%,-29.4%
Cc1cccc(Cn2c(=O)n(-c3ccc(CC(=O)NCc4ccco4)cc3)c(=O)c3sccc32)c1,-2.5,-6.7%,-18.2%,22.4µM*,0.6%,-10.9%
Cc1ccc(Cn2cccc2C2=NC(C)(C)CO2)cc1,.,7.4%[59 µM],.,.,.,-23.6%
Cn1c(C23CC4CC(CC(C4)C2)C3)n[nH]c1=S,0.8,22.4µM*,-6.1%,-0.5%,0.7%,-21.3%
Nn1c(SCC(=O)Nc2cccnc2Cl)nnc1-c1ccccc1,-0.1,?,4.74µM*,.,-1.6%,79.4µM*
Cc1ccc(Nc2nc(C(=O)NCCCN3CCOCC3)cs2)cc1,-0.3,89.1µM*,-5.2%,-7.1%,-3.1%,-0.1%
O=C(Nc1ccc(Br)cc1F)C1CCN(c2nc3ccccc3[nH]2)CC1,.,7.1%[59 µM],.,.,.,13.7%
Cc1cccc(OC(=O)c2cc(-c3ccc4c(c3)OCCO4)on2)c1,.,-3.3%[59 µM],.,.,.,-2.0%
NC(=O)c1c(NC(=O)c2cccc(N3C(=O)CCC3=O)c2)sc2c1CCCCC2,-20.3,8.0%,-14.4%,4.3%,0.3%,8.7%
O=C(CCCn1cnc([N+](=O)[O-])n1)Nc1cccc2ccccc12,-1.0,50.1µM*,-22.7%,-13.2%,-1.4%,-0.8%
CCN(CC)c1ccc(NC(=O)C2CCN(c3nnc(-n4cccc4)s3)CC2)c(C)c1,.,3.98µM*,.,.,.,5.5%
COc1ccc(/C(O)=C2/C(=O)C(=O)N(CCN3CCOCC3)C2c2ccccn2)cc1 (stereo not drawn),-5.3,10µM*,?,50.1µM*,-0.5%,-20.0%
Cc1c(N=Cc2ccc(O)c(Br)c2)cccc1[N+](=O)[O-],-1.7,?,-7.5%,-9.8%,2.1%,-12.5%
O=c1c(C(c2ccc(O)cc2)c2c(O)nc3n(c2=O)CCCS3)c(O)nc2n1CCCS2,-1.2,?,11.9µM*,25.1µM*,0.9%,50.1µM*
Cc1ccc(C2C(C#N)=C(N)Oc3nc(-c4ccccc4)[nH]c32)o1 (stereo not drawn),0.7,50.1µM*,?,10.2%,1.2%,-11.7%
Cc1cccc(NNC(=O)C2CCC2)c1,0.7,31.6µM*,1.1%,16.9%,0.7%,-8.4%
O=C(COC(=O)/C=C/c1cccc(F)c1)Nc1ccc2[nH]c(=O)[nH]c2c1,0.8,-36.8%[59 µM],6.2%,.,-2.7%,6.3%
COc1ccccc1CNC(=O)CCc1c(C)nn(-c2ccc(N3CCOCC3)nn2)c1C,.,4.3%[59 µM],.,.,.,15.2%
CCOC(=O)c1cc(NC(=O)c2ccc(Cl)cc2)c(=O)n2c1oc1ccccc12,.,5.0%[59 µM],.,.,.,-1.4%
S=c1nc(-c2cccc(Cl)c2)[nH][nH]1,-1.6,1.58µM*,-25.9%,?,-18.1%,-15.3%
COc1ccccc1-c1nc(S(=O)(=O)c2ccc(Cl)cc2)c(N(C)C)o1,0.6,2.82µM*,?,?,0.4%,-13.9%
